# Columns and labels:
# ETS1 [1] = biological target: T1, ETS1 (UniProt P14921); experiment: ETS1 binding intensity (PBM fluorescence), ETS1 alone (arbitrary fluorescence units); higher = stronger binding; details: ETS1 concentration 1 nM; RUNX1 concentration 0 nM
# T1 sequence: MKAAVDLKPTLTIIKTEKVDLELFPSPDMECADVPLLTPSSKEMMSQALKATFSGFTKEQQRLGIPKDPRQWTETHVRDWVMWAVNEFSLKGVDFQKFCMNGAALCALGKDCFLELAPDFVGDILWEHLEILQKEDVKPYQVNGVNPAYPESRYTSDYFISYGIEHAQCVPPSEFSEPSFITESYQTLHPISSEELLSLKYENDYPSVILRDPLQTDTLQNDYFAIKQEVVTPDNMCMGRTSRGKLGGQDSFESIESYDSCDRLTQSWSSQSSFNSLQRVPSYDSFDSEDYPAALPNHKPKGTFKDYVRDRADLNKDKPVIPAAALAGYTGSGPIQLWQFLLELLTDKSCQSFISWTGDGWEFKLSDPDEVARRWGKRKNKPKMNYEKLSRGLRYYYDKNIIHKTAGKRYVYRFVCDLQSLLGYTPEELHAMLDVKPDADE
# RUNX1 [2] = biological target: RUNX1 (UniProt Q01196); experiment: RUNX1 binding intensity (PBM fluorescence), RUNX1 alone (arbitrary fluorescence units); higher = stronger binding; details: RUNX1 concentration 2 nM; ETS1 concentration 0 nM
# Experimental: (§1)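 Cooperative gcPBM on 36-bp genomic probes with neighbouring ETS1 and RUNX1 sites. Recombinant human RUNX1 (2 nM) was incubated alone or with ETS1 (25 nM) and detected with anti-RUNX1 antibody plus Alexa488 secondary. Values are medians over 4 replicate spots; the RUNX1+ETS1 data were normalised to the RUNX1-only data. The probes sit in constant array flanks that are not printed.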
# ETS1 [3] = biological target: T1, ETS1; experiment: ETS1 binding intensity (PBM fluorescence) in presence of RUNX1, normalised to ETS1-only experiment (arbitrary fluorescence units); higher = stronger binding; details: ETS1 concentration 1 nM; RUNX1 concentration 25 nM
# RUNX1 [4] = biological target: RUNX1 (UniProt Q01196); experiment: RUNX1 binding intensity (PBM fluorescence) in presence of ETS1, normalised to RUNX1-only experiment (arbitrary fluorescence units); higher = stronger binding; details: RUNX1 concentration 2 nM; ETS1 concentration 25 nM
# Experimental: as §1
# 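Wherever RUNX1 binding intensity (PBM fluorescence) in presence of ETS1, normalised to RUNX1-only experiment is given: Full-length recombinant human ETS1 or RUNX1 bound to double-stranded 36-bp genomic probes on microarrays, detected by protein-specific primary antibody and Alexa488 secondary, spot fluorescence as median of four replicate spots.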
# 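Wherever RUNX1 binding intensity (PBM fluorescence), RUNX1 alone is given: Full-length recombinant human RUNX1 bound to double-stranded 36-bp genomic probes on a high-density microarray, scored as Alexa488 fluorescence per spot via anti-RUNX1 antibody, median of four replicate spots.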
# RUNX1, sequence (Q01196 whole entry): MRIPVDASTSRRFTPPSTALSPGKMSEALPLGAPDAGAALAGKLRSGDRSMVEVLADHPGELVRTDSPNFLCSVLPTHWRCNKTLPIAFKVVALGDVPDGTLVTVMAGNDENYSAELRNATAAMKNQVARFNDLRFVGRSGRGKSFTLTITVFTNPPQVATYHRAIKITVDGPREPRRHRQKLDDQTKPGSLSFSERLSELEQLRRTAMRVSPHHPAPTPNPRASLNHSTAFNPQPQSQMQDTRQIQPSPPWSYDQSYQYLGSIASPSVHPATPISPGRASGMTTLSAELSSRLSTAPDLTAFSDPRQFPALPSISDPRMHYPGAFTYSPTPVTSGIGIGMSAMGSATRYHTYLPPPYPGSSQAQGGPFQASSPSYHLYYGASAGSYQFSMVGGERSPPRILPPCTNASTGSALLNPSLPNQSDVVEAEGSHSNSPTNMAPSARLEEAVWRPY
Sequence,ETS1 binding intensity (ETS1 [1]),RUNX1 binding intensity (RUNX1 [2]),ETS1 binding intensity (ETS1 [3]),RUNX1 binding intensity (RUNX1 [4])
TACAGGAACTTCCTGCGCGGCTGCTGTGGTTGCGAG,794,684,1350,1680
GCCTCCTCCCATTTCCTCCATGTGGTCAATCCAGTT,459,2070,731,3860
CAGAGAGAGGCCACATCCCTGTGGTCACACATACCC,428,980,590,1030
CCCCGGGAAGGGAAGTTTGTGGCGGAGGAGGTTCGT,592,805,589,934
GAGGGGTGGGGGAGGAAGGCTGCGGTTTCTGCTGGG,390,8430,2180,11100
ATTACAGGAAGTATGTCCTCCTCTGCCTAACCACTG,2270,831,2210,1270
CACTTCCCCCAGCCTCTCTTTTTAATACCACAATAG,634,3520,876,3290
CACTCCCCGCATCCGGTCTGCGGCGCGCTCGGGGCC,3830,912,4710,29400
AGCTCAATTTCCTGGCGTGTAACATGGCCACAAGGG,827,830,595,1390
TGAAACCCAGCAGGATGTGGGTTAACGGCAGGGGAG,2590,733,6440,2250
ACCGGATGCCGGGGCACCGCCAGATGTGGCCACGAG,1500,746,1730,941
CAAAAGTGCTTCCTCTCGAGGGGTTGTGGTTCTTAC,396,716,520,1070
CAACAACCGGAAGTGGGGCGGGCCGCAGTACCCGCC,14900,701,15800,3010
CAGGGTGTCGGCTTCCGGCGGTTGCCCACTTTCGGC,1100,763,1090,1790
GCTGCAGCAGGCGGGAAGTCTGCGGTTCGCGGGCTC,622,1150,6590,1830
CCGAGCTTAACGACATCCTGCGGCTCAGCGTGGAGG,435,792,471,1190
GGTCTCTGCTTCCGGTCCTTGTGGTAGCACCTCTGT,4510,936,5180,2710
GGGGGAGTTTTCGGAAGCGCTAACCGCGTTGGGGCC,365,860,874,954
GTAGAGACAGGAAATTATGTTGGTTTTCTTGCAGAA,3530,724,3800,1310
CCGCCCTAGAGCAGGAAATAGCGGTCAGCGCCAGCT,2740,857,7280,1980
CCATTCACGGGCTTCCGCGGTGTCCCCACCCCCTAA,724,1080,760,1160

Sequence,ETS1 binding intensity (ETS1 [1]),RUNX1 binding intensity (RUNX1 [2]),ETS1 binding intensity (ETS1 [3]),RUNX1 binding intensity (RUNX1 [4])
AAAACAAGGACTTCCGCCTCCCTGCGGTCCCTCCCC,2140,894,2730,1880
CTCCTTCCTGTGTGTTACTCTTAAAAACCACAGAGG,519,1230,1780,3040
GAAATGAGAGAACGGAAACCACAAGTCAAGGGGCTT,1460,3620,2790,4480
TTTACTGAGAGGAAGTGGTTCTTGTGGGTGAAGGTC,2420,898,6070,1530
GAAGCGATATTTCCTCCTGGGGTTGACCGCCCCGTG,492,761,478,1090
AATGATTACCTAACAGGAAAACCACATTGGTCATTT,1150,1180,3100,1130
ACACAGGAAGCAAAAGTTAAGCTATAAAACCCGCAA,571,969,765,1240
AGGTTAATACCCGGAACTACCACAACCGTCTTCCCT,772,1020,862,985
CCCCTTCCCGTTCTCCGAAAGTGCGCGGGTTGGAGC,489,792,361,1230
CTTCATCAACCCATCCTGTCTTGTGGTTAAGTCAAG,392,4120,1700,6360
GAGCAAACGGAGGCAGGAAGTGGTTATGTAACTTCA,7030,810,12400,2170
CTAGCTGTGGACAGGAAACGAGTGGTTTTTGTGATC,5270,740,8040,1400
AGGGCATTTCCTTTGGGGCTGGTGGTCACGGACAAC,471,723,381,1430
TTTTTTCCGCCTGTAGGGTCACATTGTGGTTGATTG,446,1000,725,1790
GCAACGGAGTCCGGAAGAACCACAGAGACGCGGCTC,789,730,694,858
AGATGAGGAAGTTGGGGTTTAGAGTGGTTAAACTGT,502,698,655,1020
GGCCCGGCCGGAAGAAGCCACCTCCCCCGCACGCGT,2410,849,2860,1240
ACAGTCGCACCGGAAGCTGCCCGCGGTGTTGACACA,8580,700,11300,1360
TGAGCTCAGGCCGGAAGCGGTGGATGATGGCACACA,9910,716,8670,1560
CTGGGGAGGAAGCCTGAGGTGTGTGGTTTTGTTAAC,374,1040,811,983
TCAGAACCAGGAAACTGAAGGCGGTTACTCCACATA,526,742,663,875

Sequence,ETS1 binding intensity (ETS1 [1]),RUNX1 binding intensity (RUNX1 [2]),ETS1 binding intensity (ETS1 [3]),RUNX1 binding intensity (RUNX1 [4])
AGCCCCTACCACTTCCCCCCACAGCAGTTCTGAGAT,720,1410,755,2250
GCTTACACTTCCTCCCTGAACCCCTGCGGTTTCACA,511,4160,1960,10200
GACCAGGAAACGGGGCGTGGCGGCCGCCGTGGTTAC,449,806,485,857
GCCCCCGGCTGGGCAGGATGTGGTGGCAGCTGCAGG,4040,743,5380,1320
TTGCTTTATCACTTCCTGTTTGAGGTTTATATCCAT,5630,1590,9450,3160
ACATTTCCTTTTGGTATTTAAAGTAACCACACAGAA,495,1060,668,2120
AGGGAGCCCTCCATTTCCTGCCCACATTTGTCACCT,2360,1240,2060,2260
AACCCCAAAACGGAAACACCGGAGCCACAAGCTGAG,731,900,961,1300
TCCCCTTTCCGGGAAGGGTTGGGGATCTGACCACGT,437,728,498,1320
GGGGCAGCTTCCGGCAGGAGAGCCCGCATTCCCGGC,903,1460,771,2470
AACTAGGCTTTTCTTTCCTGTGGTCCTTAAGGAGGC,461,929,329,1020
GCCCACTTCCTGCCGTAAGAGAAAACCACTAACACA,890,1970,2190,4760
TCCCCACATCCTTTAAAACGATGAGATAACCACATG,398,1000,636,2960
GCGGAGGGAAGCGGAAATACTTGCGGTGGGGGCGAC,3700,898,19400,2210
GGACACAGGCTTCCGCGTTACCGACACCGCGTGGGG,451,837,311,934
CGGAGGCGGCCGGAAGTAGCGCTGCGGTTGGCAGCT,16800,937,64100,6060
CAAGCACATTACGGAAGAGGCTGACCGCAAATACGA,595,4550,6680,6950
CTTCTGAGAGGAGGATGTGGTCAGATACCTACAAAT,1030,854,7800,1650
GAGGGTTGCTGGGGGGAAGTGTGGTAAATCTTTTCC,458,938,475,930
AGCTGAGAGCCTGCCGGAAGCCACAGCTTCTTCTCG,4180,801,5670,1200
TGCTTAGCAGGAAGTTAGTCTGCCTGTGGTAGCTCC,2770,734,3470,1020

Sequence,ETS1 binding intensity (ETS1 [1]),RUNX1 binding intensity (RUNX1 [2]),ETS1 binding intensity (ETS1 [3]),RUNX1 binding intensity (RUNX1 [4])
GGACTGCGTTTCCGGACACTGCGGGTGCCGGTAGCC,1290,671,1680,1450
GCAACAGCGATCCCCGGAAACCACAAGGCGAGATGT,1660,1680,5080,2790
GAGCGCCCACTTCCTGTTTACCACCCAGCCTCTTCG,3670,1110,5330,7590
CAAATGAATAAAGGATGTGGTAAATTATTTTCTTCT,935,814,5660,1780
AGCACAAACCCAGGATGTGGTAAATGAAATGAAAAA,1260,858,5210,1460
CCCACCCTCGCCGGAAGCCGAGCGGTTTCTACATCA,2120,1110,3600,1540
GCTAAGGTGAAAGGAAGTGGGTTTTGTCTTTTTTTT,2500,854,4150,1340
TCCTCCATGCAGGAAAACCTCTGTGGTCTGGGAGCT,438,867,1230,862
TTTGTCATATCAACAGGATGTGGTTCTCCCCTGGTT,6920,905,10700,1530
AGGTTCCGGCGAAAGTGACCGAAAGTAACCGCCGGG,351,670,518,967
GAAGGCGGTTCCGGTTCGCGGCGGTTCCCGGGTTTT,515,794,466,1820
CACCAGGACGCAACAGGAAACCACAAAGGCCTGAGA,2390,2660,6500,5270
CCCTACTCAGGAGGATGTGGTTGGAGAACCCGCTGA,815,755,2260,1300
GAGGGGAGGATGTCTGAGCTTTTAATTGTGGTTTCA,370,870,1050,943
CAGAGAAACAGGAAGAACAGTGGTTTCAACTGAAAT,1310,783,1310,939
ACGACGTCCCGGAAGTGCTGCGGCAATGTTGCTCTT,5570,759,6620,1470
GCCCCCGGAAGCTGTCGCCCCGTGCGGTGTGTGCTG,1600,787,2000,1330
AAGAACCTAGAGGATGTGTGGTTTTATGTGCAGGGT,710,914,1830,1150
